An excerpt weighted towards active compounds, which were near 21% of everything screened.
Pf growth 96h: Primary qHTS for delayed death inhibitors of the malarial parasite plastid, 96 hour incubation. P. falciparum luciferase reporter growth, 96 h. Potency, µM (highest dose often 28.7 µM), hits mostly inhibitors. actives 6.9% (n = 320,000). AID 504834, 2011; active means well fitted inhibition curve with a large enough effect; inconclusive means small, poorly fitted or top-dose-only effect, or another doubt; inactive means no such curve, though single readings can be large or run the other way
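Luminescence readout: decreased luciferase signal marks inhibited growth of reporter-expressing P. falciparum in infected red cells (2% hematocrit, 0.05% parasitemia final), exposed to compound two generations (96 h, 37 C, 5% CO2).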
SARS PLpro yeast: qHTS of Yeast-based Assay for SARS-CoV PLP | actives 0.19% (n = 330,000) | Potency, µM (highest dose often 32.9 µM), actives largely listed as activators | S. cerevisiae expressing SARS-CoV PLpro, growth rescue | AID 485353, 2010; further: nearly all actives have a fitted effect of over 55% in size
Pf growth 48h: Primary qHTS for delayed death inhibitors of the malarial parasite plastid, 48 hour incubation; AID 504832, 2011; actives 5.9% (n = 310,000); P. falciparum luciferase growth in erythrocytes, 48 h; Potency, µM (doses to about 28.7 µM), actives largely listed as inhibitors; active means well fitted inhibition curve with a large enough effect; inconclusive means small, poorly fitted or top-dose-only effect, or another doubt; inactive means no such curve, though single readings can be large or run the other way
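A one-generation exposure of luciferase-tagged malaria parasites in RPMI 1640/Albumax erythrocyte culture, 37 C and 5% CO2. Inhibition is inferred from decreased luminescence after adding detection reagent.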
CHX counter: Cycloheximide Counterscreen for Small Molecule Inhibitors of Shiga Toxin; cell reporter, cycloheximide protein synthesis inhibition counterscreen; max response, %; actives 12% (n = 300,000); AID 2314, 2010; in the data active means max response mostly above about 13%, no sharp cut-off; inactive means mostly below about 14%; further: read at 38.3 µM for the half of the compounds with a filed dose
NS1 function inh: qHTS Assay for Inhibitors of Influenza NS1 Protein Function. actives 0.4% (n = 270,000). Potency, µM (highest dose often 46.1 µM); further: actives are rising curves; nearly all actives have a fitted effect of over 50% in size
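Recovery from NS1-induced slow growth read by OD600 in budding yeast switched to galactose assay medium (pH 6.0, -URA) at 1:100 dilution. Compound 23 nl per well; the matching strain lacking NS1 serves as control.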
Shiga toxin inh: A qHTS for Small Molecule Inhibitors of Shiga Toxin; actives 9.2% (n = 290,000); Vero cells, Shiga toxin protein synthesis inhibition reporter; inhibition, % at 38.7 µM; in the data active means inhibition mostly above about 28%, no sharp cut-off; inactive means mostly below about 43%
Large screens that a line does not name were inactive. Unless noted, the call rests on the fitted dose curve.

COC(=O)c1c(-c2ccc3ccccc3c2)csc1NC(=O)Cc1ccc(OC)c(OC)c1	Pf growth 96h 9.3µM, Pf growth 48h 8.3µM
O=C(c1ccccc1C(=O)N1CCN(c2ccccc2F)CC1)N1CCN(c2ccccc2F)CC1	Pf growth 48h inconclusive (no result: Pf growth 96h)
CCOC(=O)C1CCN(S(=O)(=O)c2c(C)[nH]c(C)c2C(=O)N2CCCCC2)CC1	none
Cc1cccc(C(=O)Nc2cccc(C(=O)Nc3cc(C)ccn3)c2)c1	Pf growth 96h inconclusive, CHX counter 8.5
Cc1c(Cl)cccc1NC(=O)CNC(=O)c1ccco1	none
O=C(COc1ccc2c(c1)OCO2)Nc1nccs1	Pf growth 96h inconclusive, Shiga toxin inh 58
CC(CCC(=O)O)(c1cc(Br)c(O)c(Br)c1)c1cc(Br)c(O)c(Br)c1	none (no result: Pf growth 96h, SARS PLpro yeast, Pf growth 48h, CHX counter, Shiga toxin inh)
CSc1nc2nccc(-c3ccc(-c4ccccc4)cc3)n2n1	Pf growth 96h 10µM (no result: Pf growth 48h)
CCNc1ccc(C(=O)OCC)cc1NC(=O)c1cccc(S(=O)(=O)N(C)c2ccccc2)c1	Pf growth 96h 2.3µM, Pf growth 48h inconclusive, NS1 function inh inconclusive
COc1ccccc1CNc1ccc2c(c1)CCC2	Pf growth 96h inconclusive, Pf growth 48h inconclusive, CHX counter 32 (no result: Shiga toxin inh)
Cc1ccc(NC(=S)Nc2ccccn2)cc1C	Pf growth 96h inconclusive, Pf growth 48h inconclusive, CHX counter 64.7, Shiga toxin inh 85.1
COc1ccccc1C(=O)N/C(=N/c1nc(C)cc(C)n1)Nc1ccccc1	CHX counter 12.5
Cc1ccc(SC(C)C(=O)N2CCN(c3ccccc3)CC2)cc1 (centres undefined)	Pf growth 96h 8.3µM
COc1cc(NC(=S)NN2CCN(C)CC2)cc(OC)c1OC	none
CC(=O)NCCCc1nc2ccccc2n1Cc1c(F)cccc1Cl	none
O=C(CSc1ccc2nnc(-c3ccc(F)cc3)n2n1)N1CCCc2ccccc21	Pf growth 48h inconclusive
Oc1ccc(N=Nc2ccccc2)o1	CHX counter 30.1, Shiga toxin inh 42.1
CCCCn1c(N)c(C(=S)NC(=O)CC(C)(C)C)c(=O)n(C)c1=O	none
CC(C)Cc1ccc(CN2CCCC(NC(=O)CCN3CCCO3)C2)cc1 (centres undefined)	Pf growth 96h inconclusive
C=C1CC[C@H](O)C/C1=C/C=C1\CCC[C@]2(C)[C@@H]([C@H](C)CCCC(C)C)CC[C@@H]12	CHX counter 33.9, Shiga toxin inh 89.1 (no result: SARS PLpro yeast, NS1 function inh)
O=C(Nc1ccc(Cl)cn1)c1cc2c(s1)-c1ccccc1OC2	CHX counter 16
COc1ccccc1OCCn1cc(/C=N/n2cnnc2)c2ccccc21	Pf growth 96h inconclusive, Pf growth 48h inconclusive
C#CCNC(=O)C1=C[C@H](c2coc3ccccc3c2=O)C[C@H](OCc2ccc(CO)cc2)O1	Pf growth 96h inconclusive
COC(=O)c1sc2nc(C)cc(C)c2c1N	none
Fc1ccc(NC(=S)Nc2nccs2)cc1	Pf growth 96h 0.29µM, Pf growth 48h 13µM, CHX counter 50, Shiga toxin inh 75 (no result: NS1 function inh)
Cc1cc(C)nc(N/N=C/c2ccccc2OCc2ccccc2)n1	CHX counter 12
Cc1cc(C(F)(F)F)nc(Nc2nc(C)c3ccccc3n2)n1	none (no result: Pf growth 96h)
c1ccc(-c2csc(Nc3nc(N4CCOCC4)nc(N4CCOCC4)n3)n2)cc1	Pf growth 48h inconclusive
Cc1nc(NC(=O)c2ccccc2)sc1-c1csc(N)n1	Pf growth 48h 1.85µM, CHX counter 29.3, Shiga toxin inh 48.4
CSC(=S)N/N=C/c1ccc(Br)cc1	Pf growth 96h inconclusive, Pf growth 48h inconclusive (no result: NS1 function inh)
Nc1nc(Br)c2c(F)cccc2c1-c1ccc(Cl)cc1	Pf growth 96h 13µM, Pf growth 48h inconclusive
CC1CCCCN1C(=O)CCc1nnc(Cc2c[nH]c3ccccc23)o1 (centres undefined)	Pf growth 96h inconclusive
CN(C)S(=O)(=O)N1CCN(CC(=O)Nc2ccc(Br)cc2)CC1	Pf growth 96h 5.22µM (no result: Shiga toxin inh)
CC(=O)c1cccc(NC(=O)Cn2cnc(S(=O)(=O)N3CCCCC3)c2)c1	none
C=CCNC(=O)/C(=C\c1ccc(Br)cc1)NC(=O)c1ccccc1OC	none

Assay outcomes from PubChem.
